In PubChem BioAssay:
Activity calls are given as the source filed them. Unless noted, the rule behind the calls is not given here.

Columns and labels:
[1] = anti-His antibody binders, primary screen, artefact control for SMM control protein annotation, biochemical, small-molecule microarray, 635 nm fluorescence (AID 1128); conditions: anti-His Alexa647 antibody binding, higher = more signal;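 note: score merges feature fluorescence with signal-to-noise for each printed compound spot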
[2] = tested on: Human papillomavirus type 1a E7 protein (residues 1-88); experiment: HPV1a E7 small-molecule binders, primary screen, biochemical, small-molecule microarray, residues 1-88, 635 nm (AID 1129); conditions: small-molecule microarray binding, fluorescence 635 nm; higher = more signal
[3] = molecular target: Focal adhesion kinase 1 (Homo sapiens) (UniProt Q05397); experiment: small-molecule microarray binders of FAK, primary screen, biochemical, 635/667 nm fluorescence, BSA, DTT (AID 1130); conditions: PTK2 binding, 635 nm fluorescence, higher = more signal;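 note: composite of spot emission at 667 nm and signal to noise over triplicate slides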
[4] = tested on: Fibrinogen (Alexa647-labelled); experiment: fibrinogen binders on compound microarrays, profiling panel, artefact control for SMM control-protein annotation, biochemical, small-molecule microarray, 635/667 nm fluorescence (AID 1131); conditions: fibrinogen-A647 binding fluorescence, higher = more signal;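 note: z-score merges 667 nm fluorescence with per-spot signal-to-noise over triplicate slides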
[5] = molecular target: Follistatin (Homo sapiens) (UniProt P19883); experiment: follistatin binders on small-molecule microarrays, primary screen, biochemical, small-molecule microarray, 635/667 nm fluorescence (AID 1132); conditions: FST binding, 635 nm fluorescence, higher = more signal
[6] = molecular target: Fibroblast growth factor 2 (Homo sapiens) (UniProt P09038); experiment: FGF2 binders on small-molecule microarrays, primary screen, biochemical, small-molecule microarray, 635/667 nm fluorescence (AID 1133); conditions: small-molecule microarray binding, FGF2, fluorescence 635/667; higher = more signal
[7] = mitochondrial membrane potential change in A549 cells, profiling panel, cell-based, JC-1 fluorescence, basal, 24 h, 100 nL (AID 1138); conditions: higher = more signal;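 note: A549 lung adenocarcinoma cells under basal conditions with no added stimulus; test concentration not given here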
[8] = tested on: Lefty1; experiment: Lefty1 binders on small-molecule microarrays, primary screen, biochemical, small-molecule microarray, 635/667 nm fluorescence (AID 1139); conditions: small-molecule microarray binding, fluorescence 635/667; higher = more signal
[9] = tested on: wheat germ agglutinin (Triticum aestivum), Alexa647-labelled; experiment: wheat germ agglutinin binders on compound microarrays, profiling panel, artefact control for SMM control-protein annotation, biochemical, small-molecule microarray, 635/667 nm fluorescence (AID 1140); conditions: WGA-A647 binding, 635 nm fluorescence, higher = more signal;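 note: score merges 667 nm feature emission with signal to noise over triplicate slides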
[10] = molecular target: Luciferin 4-monooxygenase (Photinus pyralis) (UniProt P08659); experiment: firefly luciferase enzyme inhibitors, primary screen, biochemical, luminescence, purified enzyme, 2006 set (AID 1141); conditions: SteadyGlo luminescence, 30 min, higher = more signal, called active from +8 up or from −8 down;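 note: cell-free assay with purified firefly luciferase at 100 ng per well in PBS; test concentration not given here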
[11] = tested on: Wnt5a (protein binding on small-molecule microarray); experiment: Wnt5a binders on small-molecule microarray, primary screen, biophysical, 635/667 nm fluorescence (AID 1142); conditions: 635 nm fluorescence, higher = more signal;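 note: fluorescence read at 667 nm with signal to noise per printed feature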
[12] = cell viability in Huh7 cells, primary screen, cytotoxicity control for HCV replication inhibitor project, CellTiter-Glo luminescence, basal, 48 h (AID 1143); conditions: Huh7 HCV replicon, higher = more signal, called active from +8 up or from −8 down;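 note: Huh7 hepatoma cells carrying a hepatitis C replication reporter with no stimulus; test concentration not given here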
[13] = P. aeruginosa biofilm formation inhibitors, primary screen, PAO1 strain, BacTiter-Glo luminescence, LB-PBS (AID 1144); conditions: 12 h, higher = more signal
[14] = CREB reporter modulators without forskolin, primary screen, cell-based, PC12, CRE-LacZ reporter, unstimulated (AID 1145); conditions: no forskolin, luminescence, 4.5 h, higher = more signal, called active from +8 up or from −8 down
[15] = CREB reporter modulators under forskolin, primary screen, cell-based, PC12, CRE-LacZ reporter, forskolin-stimulated (AID 1146); conditions: luminescence, 4.5 h, higher = more signal, called active from +8 up or from −8 down;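 note: PC12 cells with 6xCRE LacZ reporter stimulated by forskolin 10 µM; beta-galactosidase reporter signal reflecting CREB driven transcription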
[16] = molecular target: Streptavidin (Streptomyces avidinii) (UniProt P22629); experiment: streptavidin binders on small-molecule microarray, primary screen, artefact control for SMM compound annotation, biophysical, 635/667 nm fluorescence (AID 1147); conditions: streptavidin binding, higher = more signal;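 note: signal reflects streptavidin binding to arrayed compounds as a control protein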
[17] = small-molecule binders of probe aInhba, primary screen, biochemical, small-molecule microarray, 635/667 nm fluorescence (AID 1148); conditions: higher = more signal;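 note: score merges 667nm spot fluorescence with signal-to-noise for antibody binding to printed compounds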
[18] = molecular target: Torsin-1A (Homo sapiens) (UniProt O14656); experiment: torsin A binders from cell lysate, primary screen, small-molecule microarray, wild-type, 635/667 nm (AID 1149); conditions: COS7 hTOR1A-WT lysate, 635 nm fluorescence, higher = more signal
[19] = molecular target: Torsin-1A (Homo sapiens) (UniProt O14656); experiment: small-molecule binders of mutant TOR1A in lysate, primary screen, cell lysate, small-molecule microarray, COS7 lysate, 635/667 nm fluorescence (AID 1150); conditions: COS7 hTOR1A mutant lysate, 635 nm fluorescence, higher = more signal;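 note: score pools 667 nm emission and signal to noise measuring lysate protein binding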
[20] = tested on: Sonic hedgehog protein (Shh); experiment: small-molecule binders of Shh protein, primary screen, biochemical, small-molecule microarray, 635/667 nm fluorescence (AID 1151); conditions: small-molecule microarray binding, 635 nm fluorescence; higher = more signal;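 note: Shh protein binding to compounds spotted on small-molecule microarray slides; score combines spot fluorescence intensity with signal-to-noise across triplicate slides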

Luciferin 4-monooxygenase (Photinus pyralis), sequence (P08659 whole entry, looked up): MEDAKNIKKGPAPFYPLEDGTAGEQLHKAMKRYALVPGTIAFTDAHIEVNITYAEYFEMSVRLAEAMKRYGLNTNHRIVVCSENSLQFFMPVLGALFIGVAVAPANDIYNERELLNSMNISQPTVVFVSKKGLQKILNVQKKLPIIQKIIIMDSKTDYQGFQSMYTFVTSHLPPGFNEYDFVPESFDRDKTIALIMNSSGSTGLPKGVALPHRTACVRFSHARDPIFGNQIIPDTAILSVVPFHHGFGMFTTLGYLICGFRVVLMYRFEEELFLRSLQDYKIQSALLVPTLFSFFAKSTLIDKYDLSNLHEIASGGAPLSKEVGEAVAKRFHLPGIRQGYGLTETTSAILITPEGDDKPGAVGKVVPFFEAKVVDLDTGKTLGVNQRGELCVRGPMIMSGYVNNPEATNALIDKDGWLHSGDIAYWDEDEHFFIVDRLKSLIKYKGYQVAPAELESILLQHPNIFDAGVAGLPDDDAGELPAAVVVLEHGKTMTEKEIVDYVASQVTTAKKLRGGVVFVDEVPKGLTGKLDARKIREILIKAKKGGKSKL
Fibroblast growth factor 2 (Homo sapiens), sequence (P09038 whole entry, looked up): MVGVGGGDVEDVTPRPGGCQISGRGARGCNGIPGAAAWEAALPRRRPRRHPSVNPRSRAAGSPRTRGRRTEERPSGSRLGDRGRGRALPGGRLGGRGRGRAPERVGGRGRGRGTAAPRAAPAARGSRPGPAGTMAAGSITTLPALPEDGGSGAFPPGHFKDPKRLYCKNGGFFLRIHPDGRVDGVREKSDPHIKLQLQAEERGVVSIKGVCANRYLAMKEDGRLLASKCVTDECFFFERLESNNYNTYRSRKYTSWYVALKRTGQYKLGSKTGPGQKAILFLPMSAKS
Focal adhesion kinase 1 (Homo sapiens), sequence (Q05397 whole entry, looked up): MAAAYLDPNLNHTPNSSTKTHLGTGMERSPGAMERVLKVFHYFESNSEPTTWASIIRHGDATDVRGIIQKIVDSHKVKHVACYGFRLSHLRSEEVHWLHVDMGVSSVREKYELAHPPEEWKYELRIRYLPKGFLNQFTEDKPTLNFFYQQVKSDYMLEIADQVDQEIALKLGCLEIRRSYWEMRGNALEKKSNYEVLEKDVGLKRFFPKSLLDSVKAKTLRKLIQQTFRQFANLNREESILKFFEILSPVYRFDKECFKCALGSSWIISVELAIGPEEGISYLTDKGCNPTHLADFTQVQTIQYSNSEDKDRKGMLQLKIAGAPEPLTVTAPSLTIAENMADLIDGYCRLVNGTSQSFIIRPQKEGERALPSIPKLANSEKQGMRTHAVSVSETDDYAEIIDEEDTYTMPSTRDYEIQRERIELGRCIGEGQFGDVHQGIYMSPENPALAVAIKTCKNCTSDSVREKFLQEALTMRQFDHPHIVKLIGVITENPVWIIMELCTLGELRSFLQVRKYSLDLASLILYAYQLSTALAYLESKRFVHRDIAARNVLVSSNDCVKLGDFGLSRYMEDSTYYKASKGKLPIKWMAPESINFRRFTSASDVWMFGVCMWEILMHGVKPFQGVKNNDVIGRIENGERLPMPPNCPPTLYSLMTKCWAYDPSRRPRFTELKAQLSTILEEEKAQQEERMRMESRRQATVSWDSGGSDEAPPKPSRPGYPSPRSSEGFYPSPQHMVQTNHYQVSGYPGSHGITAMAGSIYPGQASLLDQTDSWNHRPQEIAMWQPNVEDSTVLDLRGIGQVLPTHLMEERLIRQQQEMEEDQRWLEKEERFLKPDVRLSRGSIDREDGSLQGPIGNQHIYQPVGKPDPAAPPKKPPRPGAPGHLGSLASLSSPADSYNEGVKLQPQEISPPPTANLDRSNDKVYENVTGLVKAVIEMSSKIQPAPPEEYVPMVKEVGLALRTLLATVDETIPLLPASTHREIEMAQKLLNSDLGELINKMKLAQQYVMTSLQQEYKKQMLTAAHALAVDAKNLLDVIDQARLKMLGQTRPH
Torsin-1A (Homo sapiens), sequence (O14656 whole entry, looked up): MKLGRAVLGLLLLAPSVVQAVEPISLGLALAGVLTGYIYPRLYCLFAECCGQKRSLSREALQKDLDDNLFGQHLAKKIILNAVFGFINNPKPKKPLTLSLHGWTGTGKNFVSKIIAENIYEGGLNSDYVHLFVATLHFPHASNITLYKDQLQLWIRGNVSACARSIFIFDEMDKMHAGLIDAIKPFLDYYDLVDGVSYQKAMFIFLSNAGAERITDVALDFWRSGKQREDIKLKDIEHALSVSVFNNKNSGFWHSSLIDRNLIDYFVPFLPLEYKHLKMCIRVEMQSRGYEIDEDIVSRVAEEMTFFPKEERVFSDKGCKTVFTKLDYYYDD
Follistatin (Homo sapiens), sequence (P19883 whole entry, looked up): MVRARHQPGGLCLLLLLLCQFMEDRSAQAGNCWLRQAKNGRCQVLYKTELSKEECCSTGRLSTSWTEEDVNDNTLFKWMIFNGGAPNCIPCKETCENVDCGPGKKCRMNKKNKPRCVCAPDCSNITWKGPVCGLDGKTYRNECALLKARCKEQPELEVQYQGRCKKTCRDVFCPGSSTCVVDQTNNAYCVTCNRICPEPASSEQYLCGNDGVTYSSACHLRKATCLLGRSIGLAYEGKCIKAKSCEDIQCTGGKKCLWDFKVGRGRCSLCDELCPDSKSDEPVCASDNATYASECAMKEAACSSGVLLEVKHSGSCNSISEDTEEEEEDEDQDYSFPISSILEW
Streptavidin (Streptomyces avidinii), sequence (P22629 whole entry, looked up): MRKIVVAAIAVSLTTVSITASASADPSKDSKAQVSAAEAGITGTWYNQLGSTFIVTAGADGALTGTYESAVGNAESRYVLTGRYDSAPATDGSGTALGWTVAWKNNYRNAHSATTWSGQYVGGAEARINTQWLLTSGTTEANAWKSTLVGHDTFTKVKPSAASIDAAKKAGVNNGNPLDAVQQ

Row | SMILES | composite z-score [1] | composite z-score [2] | composite z-score [3] | composite z-score [4] | composite z-score [5] | composite z-score [6] | z-score [7] | composite z-score [8] | composite z-score [9] | z-score [10] | composite z-score [11] | z-score [12] | z-score [13] | z-score [14] | z-score [15] | composite z-score [16] | composite z-score [17] | composite z-score [18] | composite z-score [19] | composite z-score [20]
1 | CC(C)(C)OC(=O)CC[C@]1(C(=O)NCCN2CCOCC2)COC(c2ccc(OCCCO)cc2)=N1 | 1.34 | 1.19 | 0.436 | 0.46 | 1.32 | 1.78 | -0.13 | 0.78 | 0.253 | 0.965 (inactive) | 0.681 | -0.102 (inactive) | -0.192 (inactive) | 0.157 (inactive) | -0.168 (inactive) | 0.344 | 0.0227 | 0.717 | 1.37 | 0.998
2 | CC(C)[C@@H](C(=O)O)n1cc(C2(O)CCCCC2)nn1 | 0.948 | 1.1 | 0.167 | 0.598 | 0.486 | 0.2 | 0.0494 | 0.528 | 0.0063 | 0.983 (inactive) | 0.265 | -0.671 (inactive) | -0.78 (inactive) | -0.23 (inactive) | -0.669 (inactive) | 0.306 | -0.101 | -0.0244 | 0.404 | 0.151
3 | CC(C)CN1C(=O)[C@@]2(c3ccc([N+](=O)[O-])cc3)CC(=O)N(C3CCCCC3)[C@@H]2c2ccc(CO)cc21 | -0.75 | -1.07 | -0.0035 | -1.05 | -1.29 | -0.875 | 0.766 | -0.919 | 0.428 | 0.791 (inactive) | -0.409 | -0.159 (inactive) | -0.927 (inactive) | -0.502 (inactive) | 0.241 (inactive) | -0.471 | -0.237 | -1.32 | -1.67 | -0.939
4 | COC(=O)[C@@]1(Cc2ccc(OC)cc2)[C@H]2c3cc(C(=O)N(C)C)n(Cc4ccc(C(F)(F)F)nc4)c3C[C@H]2CN1C(=O)c1ccccc1 | 0.598 | 0.846 | 1.2 | 0.843 | -0.0313 | -0.49 | 0.549 | -0.501 | 0.833 | 0.678 (inactive) | 0.24 | 0.398 (inactive) | -0.123 (inactive) | 0.59 (inactive) | 1.54 (inactive) | 0.365 | 0.397 | -0.0912 | 0.0628 | -0.709
5 | COC(=O)[C@@]1(Cc2ccc(OC)cc2)[C@H]2c3cc(C(=O)N4CCCC4)n(CCCNc4ncc(C(F)(F)F)cc4Cl)c3C[C@H]2CN1C(=O)c1ccccc1 | 2.65 | 1.14 | 1.1 | 0.768 | 1.12 | -0.167 | -1.51 | 0.337 | 0.626 | 2.54 (inactive) | 1.53 | -3.28 (inactive) | 0.0557 (inactive) | 0.769 (inactive) | 0.627 (inactive) | 1.25 | 0.826 | 0.0188 | 0.27 | -0.418
6 | C=CCNC(=O)[C@H]1[C@@H]2C(=O)O[C@@H](c3ccccc3)[C@@H](c3ccccc3)N2[C@@H](c2ccc(OCCO)cc2)[C@]12C(=O)Nc1ccc(C#CCC(C(=O)OC)C(=O)OC)cc12 | 2.47 | 1.2 | 0.413 | 0.858 | 0.929 | 0.826 | -0.765 | 0.385 | 0.887 | -0.275 (inactive) | 0.256 | -1.19 (inactive) | 0.626 (inactive) | -0.728 (inactive) | 0.323 (inactive) | 1.17 | 0.0816 | 0.332 | 0.862 | 0.984
7 | C=CC[C@]12N=C(c3ccc(OCCCO)cc3)O[C@H]1c1ccccc1N(CCS(=O)(=O)c1ccccc1)C2=O | 1.66 | 1.23 | 0.472 | 0.971 | 1.15 | 1.38 | 0.337 | 1.05 | 0.97 | -12.4 (active) | 0.382 | -3.24 (inactive) | -0.438 (inactive) | -1.04 (inactive) | -1.87 (inactive) | 1.07 | -0.101 | 0.695 | 0.79 | 1.39
8 | O=C(O)C1N=C(c2ccc(OCCCO)cc2)N(c2ccccc2)O1 (stereo not given) | 1.73 | 1.1 | 0.817 | 0.953 | 1.3 | 1.18 | 0.0657 | 0.369 | 0.207 | -7.84 (inactive) | 0.222 | -0.205 (inactive) | 1.3 (inactive) | 0.101 (inactive) | 1.16 (inactive) | 0.926 | -0.166 | 0.666 | 1.72 | 0.287
9 | C=C(CCCC)/C(=C/C[C@H](OC(=O)c1ccncc1)c1ccc(OCCO)cc1)c1cc(C(=O)OC)ccc1OC | 1.07 | 1.18 | 0.525 | 0.438 | -0.0021 | 0.0508 | 0.313 | 0.394 | 0.704 | -0.723 (inactive) | 0.355 | -4.81 (inactive) | 0.282 (inactive) | 5.11 (inactive) | -0.366 (inactive) | 0.0399 | 0.0104 | 0.404 | 0.102 | 1.96
10 | CCCCC(O)C1C=CC2C(=O)N(C)C(=O)C2N1N1CCCCC1 (stereo not given) | 1.69 | 0.678 | 0.367 | 1.03 | 0.971 | -0.331 | -0.0954 | 0.412 | 1.19 | 0.452 (inactive) | 0.0755 | 1.09 (inactive) | 0.382 (inactive) | 0.0535 (inactive) | 0.47 (inactive) | 0.0223 | 0.196 | 0.0748 | 0.845 | 0.0629
